From PubChem BioAssay
B2AR arrestin = recruits beta-arrestin to the human beta2-adrenergic receptor. beta-arrestin recruitment to beta2AR, cell-based reporter. Potency, µM (titrated, usually from 46.1 µM), for inactives: at the top dose activation, most hits filed as activators. actives 0.02% (n = 330,000);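 also: potency is read from the fitted curve at half-maximal effect; 0% = DMSO controls and full agonism = EC100 isoproterenol or metaproterenol; nearly all actives have a fitted effect of over 65% in size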
Target sequence (P07550 whole entry, looked up): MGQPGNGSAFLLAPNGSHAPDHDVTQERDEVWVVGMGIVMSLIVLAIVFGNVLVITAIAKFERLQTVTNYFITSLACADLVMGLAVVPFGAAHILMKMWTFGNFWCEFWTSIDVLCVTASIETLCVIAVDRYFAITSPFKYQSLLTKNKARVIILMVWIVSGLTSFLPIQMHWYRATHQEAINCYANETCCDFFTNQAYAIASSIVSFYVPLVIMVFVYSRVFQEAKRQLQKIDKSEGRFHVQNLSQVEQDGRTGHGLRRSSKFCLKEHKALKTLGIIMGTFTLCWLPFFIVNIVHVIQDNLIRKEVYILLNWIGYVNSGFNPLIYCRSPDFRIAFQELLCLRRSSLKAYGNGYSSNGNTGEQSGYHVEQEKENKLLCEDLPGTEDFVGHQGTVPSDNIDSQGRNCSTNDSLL
uPA surface inh = inhibitors of cell surface uPA generation; cell surface uPA generation assay, qHTS; Potency, µM (top dose mostly 38.3 µM), for the others: top-dose activity change, negative = inhibition, most hits filed as inhibitors; actives 0.31% (n = 330,000); active = well fitted inhibition curve with a large enough effect; inconclusive = small, poorly fitted or top-dose-only effect; inactive = no such curve, though single readings can be large or run the other way; tested in mouse RAW 264.7 cells; also: potency is read from the fitted curve at half-maximal effect; % is scaled to controls: 0 for no effect and ±100 for the full control effect; nearly all actives have a fitted effect of over 55% in size
p53 reactivator = re-activators of mutant p53; AID 504706; actives 0.063% (n = 320,000); H1299 p53-A138V BP100-luciferase reporter, luminescence, 24 h; Potency, µM (doses to about 92.2 µM), without a hit: at the top dose activity change, positive = activation, actives largely listed as activators; also: potency is read from the fitted curve at half-maximal effect; % of control where 0% means no effect; nearly all actives have a fitted effect of over 45% in size
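p53-null H1299 cells stably carrying temperature-sensitive p53-A138V and a BP100-luciferase reporter were pinned with compounds (4-point, 1:5 series) and held 24 hrs at 37 deg C. Luminescence was read 10 min after detection reagent.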
Giardia killer = kills Giardia lamblia; Giardia lamblia trophozoite viability; activity change, % at 7.66 µM, hits read low; actives 0.15% (n = 340,000); AID 540267; in the data active = activity change below about -80%; inconclusive = between about -30% and that limit;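 also: parasites exposed to compound for two days anaerobically before the ATP read; % is scaled to controls: 0 for no effect and ±100 for the full control effect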
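Trophozoite viability was measured as ATP-dependent luminescence, read 15-30 min after reagent addition. Before that, parasites at 100 cells/well were exposed to compounds for 48 h, anaerobically, at 37 deg C.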
Mito fusion yeast = blocks mitochondrial division or promotes mitochondrial fusion; S. cerevisiae fusion-defective mutant growth rescue, CellTiterGlo 48 h; Potency, µM (doses to about 46.1 µM), without a hit: at the highest dose growth rescue (activation), usual class: activators; actives 0.23% (n = 320,000); AID 485298; also: potency is read from the fitted curve at half-maximal effect; % of control where 0% means no effect; nearly all actives have a fitted effect of over 45% in size
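Temperature-sensitive fusion-defective S. cerevisiae (e.g. fzo1-1, mgm1-5) were grown with compound in YPEG medium (3% ethanol, 3% glycerol) for 48 hours at 37C. Growth rescue was measured as viability by CellTiterGlo luminescence after 10 minutes at ambient.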
ClpP mod = qHTS Assay for Activators of ClpP; ATP-dependent Clp protease proteolytic subunit (Bacillus subtilis (strain 168)), P80244; purified B. subtilis ClpP, FRET peptide cleavage, 20 min; Potency, µM (highest dose often 57.5 µM), for inactives: at the highest dose activity change, negative = active; actives 1.9% (n = 340,000); AID 651965, 2013; active = well fitted falling curve with a large enough effect; inconclusive = small, poorly fitted or top-dose-only effect; inactive = no such curve, though single readings can be large or run the other way; also: potency is read from the fitted curve at half-maximal effect; the source files actives as falling curves though it sought activators and does not explain the sign; nearly all actives have a fitted effect of over 65% in size
Target sequence (P80244 whole entry, looked up): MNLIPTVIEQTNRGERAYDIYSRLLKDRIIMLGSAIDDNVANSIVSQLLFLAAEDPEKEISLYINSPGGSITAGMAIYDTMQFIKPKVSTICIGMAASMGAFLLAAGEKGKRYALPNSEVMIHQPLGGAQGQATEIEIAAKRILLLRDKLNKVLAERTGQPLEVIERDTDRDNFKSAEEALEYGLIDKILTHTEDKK
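Buffer: 100 mM Tris/HCl pH8, 100 mM KCl, 0.05% low protease BSA, 2.5% glycerol, 0.01% Tween-20. ClpP 10 microg/mL final; 20 min RT; delta FRET normalized to ADEP and DMSO controls.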
* marks the source's active call; other numbers are inactive results; ! = not confirmed by another sample. This is a sample that favours compounds with a hit; in the whole collection about 2.1% have one here. Unless noted, calls follow the shape of the dose curve; as a rule, active = well fitted curve in the direction sought with a large enough effect; inconclusive = small, poorly fitted or top-dose-only effect, or another doubt; inactive = no such curve, though single readings can be large; an effect the other way counts as inactive or inconclusive.

For CC(C)CNC(=O)c1c(N)n(Cc2ccc3c(c2)OCO3)c2nc3ccccc3nc12 the results were B2AR arrestin 0.2%, uPA surface inh 6.0%, p53 reactivator -11.9%, Giardia killer -14.6, Mito fusion yeast 12.3% and ClpP mod 14.1µM*.
Screening COc1cc2c(ccc3c4cc(OC)c(OC)cc4c[n+](C)c23)cc1O returned uPA surface inh -11.2%, Giardia killer -18.4 and ClpP mod 0.2%.
O=C1NCN(c2ccccc2)C12CCNCC2 was read as B2AR arrestin -0.3%, p53 reactivator 4.0%, Giardia killer -3.4, Mito fusion yeast -7.5% and ClpP mod 1.2%.
Screening Cc1ccc(Cn2cccc(C(=O)Nc3ccc4c(c3)OCCO4)c2=O)cc1 returned ClpP mod 1.7%.
For COC1CC2C=C(C)C=CC=CC(=O)NC(c3ccccc3)CC=CCCC(O)CC(=O)C2=C1O (configuration not stated) the results were ClpP mod -2.5%.
For O=C(NCc1nc2ccccc2[nH]1)C1=C[C@@H](c2ccc(C(F)(F)F)cc2)C[C@@H](OCc2ccc(CO)cc2)O1 the results were uPA surface inh inconclusive, Giardia killer -2.4 and ClpP mod -2.4%.
For COCCNC(=O)c1c(NC(=O)c2ccc(Br)o2)n(Cc2ccccc2)c2nc3ccccc3nc12 the results were B2AR arrestin -0.2%, uPA surface inh -1.0%, p53 reactivator -3.2%, Giardia killer -17.3, Mito fusion yeast 7.08µM* and ClpP mod -28.8%.
`O=C(Nc1ccc2nc(SCC(=O)N3CCCc4ccccc43)sc2c1)c1cccc(F)c1` gave ClpP mod 12.6µM*.
Screening O=[N+]([O-])c1ccc(N2CCCC2)c2ncccc12 returned B2AR arrestin 0.2%, uPA surface inh 0.2%, p53 reactivator -2.5%, Giardia killer 5.6, Mito fusion yeast 4.2% and ClpP mod -1.3%.
For Cc1ccccc1Cn1cccc(C(=O)Nc2cc(Cl)ccc2C#N)c1=O the results were ClpP mod 66.6%.
For CCOc1ccc(-c2cc(C)[n+](CCN3CCOCC3)c(-c3ccc(OCC)cc3)c2)cc1 the results were B2AR arrestin -0.7%, uPA surface inh -1.2%, p53 reactivator -4.4%, Giardia killer 22.4 and Mito fusion yeast 4.4%.
`CC(=O)O[C@@]12CO[C@@H]1C[C@H](O)[C@@]1(C)C(=O)[C@H](O)C3=C(C)[C@@H](OC(=O)[C@H](O)[C@@H](NC(=O)c4ccccc4)c4ccccc4)C[C@@](O)([C@@H](OC(=O)c4ccccc4)C12)C3(C)C` (some centres not stated) gave B2AR arrestin -0.2%, uPA surface inh 0.447µM*, Giardia killer 20.4, Mito fusion yeast 2.1% and ClpP mod 0.7%.
Screening CC1(C)C[C@H]2C=C(C=O)[C@]3(C=O)C[C@]3(C)[C@H]2C1 returned B2AR arrestin -1.1%, uPA surface inh 2.24µM*, p53 reactivator -9.6%, Giardia killer -2.1, Mito fusion yeast -4.2% and ClpP mod 0.0%.
`COc1ccc2sc(-c3ccccc3OC)c(-c3ccc(OCCN4CCOCC4)cc3)c2c1` gave B2AR arrestin -0.9%, uPA surface inh -6.9%, p53 reactivator 2.0%, Giardia killer -16.2 and ClpP mod 28.2µM*.
`CC(C)OC(=O)c1c(N)n(Cc2ccco2)c2nc3ccccc3nc12` gave B2AR arrestin -0.8%, uPA surface inh 6.3%, p53 reactivator -1.0%, Giardia killer -21.0, Mito fusion yeast 21.8% and ClpP mod 14.1µM*.
O=C1NCN(c2ccccc2)C12CCN(CC1COc3ccccc3O1)CC2 (configuration not stated) was read as Mito fusion yeast 20.6µM*.
For Nc1ccccc1C(=O)OC1CSC1 the results were B2AR arrestin 0.5%, uPA surface inh 7.2%, p53 reactivator -4.3%, Giardia killer -9.1, Mito fusion yeast 7.2% and ClpP mod 28.2µM*.
`COc1ccc(-n2c(CN3CCOCC3)nc3ccccc3c2=O)c(OC)c1` gave B2AR arrestin 0.5%, uPA surface inh -0.5%, p53 reactivator 16.5%, Giardia killer -8.8, Mito fusion yeast 2.2% and ClpP mod -1.2%.
`CC(=O)N1CCN(c2ccc(OC[C@H]3CO[C@](Cn4ccnc4)(c4ccc(Cl)cc4Cl)O3)cc2)CC1` gave B2AR arrestin -0.7%, uPA surface inh inconclusive, p53 reactivator -1.4%, Giardia killer 3.9, Mito fusion yeast 0.411µM*! and ClpP mod -1.6%.
Cc1cc(C)c(C(=O)CN2CCOCC2)c(C)c1 was read as B2AR arrestin 8.3%, uPA surface inh -13.5%, p53 reactivator -38.8%, Giardia killer -8.3, Mito fusion yeast -4.4% and ClpP mod 31.6µM*.
CCOP(=O)(OCC)C(NC(=O)c1cccc([N+](=O)[O-])c1)C(Cl)(Cl)Cl (configuration not stated) was read as B2AR arrestin -0.5%, uPA surface inh 3.5%, p53 reactivator 1.5%, Giardia killer 13.3, Mito fusion yeast 0.0% and ClpP mod 31.6µM*.
Screening O=[N+]([O-])c1ccc(O)c([N+](=O)[O-])c1 returned uPA surface inh -5.9%, Giardia killer inconclusive and ClpP mod 0.1%.
`CCCNC(=O)c1c(N)n(Cc2ccco2)c2nc3ccccc3nc12` gave B2AR arrestin -2.0%, p53 reactivator -6.9%, Giardia killer 20.7, Mito fusion yeast 2.8% and ClpP mod 28.2µM*.
For O=C(Oc1ccc(Cl)c2ccccc12)N1CCCCC1 the results were B2AR arrestin -0.5%, uPA surface inh 0.3%, p53 reactivator 23.6%, Giardia killer -12.0, Mito fusion yeast 8.9% and ClpP mod 28.2µM*.
For Cc1cc(S(=O)(=O)NC(C)C)ccc1OCC(=O)N1CCN(Cc2ccc3c(c2)OCO3)CC1 the results were B2AR arrestin 0.0%, uPA surface inh -4.8%, p53 reactivator 0.2%, Giardia killer 8.1, Mito fusion yeast -2.4% and ClpP mod -2.1%.
Screening COCCCNC(=O)c1c(NC(=O)c2ccco2)n(Cc2ccccc2)c2nc3ccccc3nc12 returned B2AR arrestin -0.1%, uPA surface inh -15.8%, p53 reactivator 6.8%, Giardia killer -18.4, Mito fusion yeast 10.3% and ClpP mod 15.8µM*.
`Nc1ccc2c(c1)oc1ccccc12` gave B2AR arrestin 0.0%, uPA surface inh -6.6%, p53 reactivator 3.4%, Giardia killer -5.6, Mito fusion yeast 0.9% and ClpP mod 12.6µM*.
`Nc1c(C(=O)Nc2ccc(OC(F)(F)F)cc2)sc2nc3c(cc12)N1CCC3CC1` gave ClpP mod 4.1%.
